From PubChem BioAssay (Tox21)
Values joined by “and” are separate entries in the source; they are usually repeats but may differ in a detail not shown here. Equal values may be shown once. Results filed as inconclusive are left out. Where a structure was tested more than once in an assay, its records may differ in their call. Active and inactive are the calls of the source. Unless noted, calls come from the whole dose curve.

Tests used:
[1] = Nuclear factor erythroid 2-related factor 2/antioxidant responsive element (Nrf2/ARE) small molecule agonists: qHTS cell viability counter screen in human keratinocytes (AID 1919968; active = well fitted curve in the direction sought with a large enough effect in the repeat runs; an effect the other way counts as inactive or inconclusive; note: nearly all actives have a fitted effect of over 55% in size)
Outline: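 Measured as CellTiter-Fluor fluorescence, this readout tracks cytotoxicity in the same wells as the ARE-luciferase screen. HaCaT reporter cells (1,500/well) received compounds after a 5 h pre-incubation and were exposed for 23 h.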

[2] = Nuclear factor erythroid 2-related factor 2/antioxidant responsive element (Nrf2/ARE) small molecule agonists: luciferase reporter gene qHTS assay in human keratinocytes (AID 1919969); note: nearly all actives have a fitted effect of over 35% in size; note: potency is the fitted concentration of half-maximal effect
[3] = target: Gonadotropin-releasing hormone receptor (Homo sapiens) (UniProt P30968); assay: Human gonadotropin-releasing hormone receptor (GnRHR) small molecule agonists, calcium flux assay in GnRHR-HEK293 cells (AID 1920063); note: nearly all actives have a fitted effect of over 35% in size
Outline: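 Fluorescence kinetics (480 nm excitation, 540 nm emission; 3 min, 1 s steps) report calcium mobilisation in human GnRHR-HEK293 cells in agonist mode. Dye incubation: 1 h, 37 C.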

[4] = target: KiSS-1 receptor (Homo sapiens) (UniProt Q969F8); assay: Human kisspeptin (KISS1R) small molecule agonists, calcium flux assay in KISS1R-HEK293 cells (AID 1920064; active = well fitted curve in the direction sought with a large enough effect in the repeat runs; an effect the other way counts as inactive or inconclusive)
Outline: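 Measures KISS1R agonism through calcium-sensitive dye fluorescence in stably transfected HEK293 cells, read for 3 min after pin-tool compound delivery; 15-point titrations in triplicate.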

[5] = G protein-coupled receptor (GPCR) small molecule agonists, calcium flux assay: HEK293 wild type cell line counter screen (AID 1920065)
Outline: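 Readout: fluorescence at 480 nm excitation/540 nm emission, sampled at 1 s intervals for 3 min. Cells had been cultured 18 h, then dye-loaded 1 h at 37 C before compound or ATP addition.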

[6] = p53 small molecule agonists, cell-based qHTS assay with human liver microsomes (AID 1963577)
Outline: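 Fluorescence of the beta-lactamase reporter in p53RE-bla cells, detected with LiveBLAzer substrate (2 h, room temperature, dark), served as the read-out after 16 h compound exposure at 37 C with human liver microsomes and NADPH, each 0.5 mg/mL final.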

[7] = p53 small molecule agonists, cell-based qHTS assay with rat liver microsomes (AID 1963578)
Outline: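 Cells carrying a p53 response element–beta-lactamase reporter were plated and rested 5 h, then dosed with compound in DMSO plus rat liver microsomes and NADPH, each at 0.5 mg/mL final. After 16 h at 37 C, LiveBLAzer substrate was added for 2 h.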

[8] = p53 small molecule agonists, cell-based qHTS assay with human liver microsomes: qHTS cell viability counter screen (AID 1963579); note: nearly all actives have a fitted effect of over 45% in size
Outline: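 Cytotoxicity counter screen: p53RE-bla, 4,000 cells/well; 5 h settle, 37 C/5% CO2; cpd + HLM 0.5 mg/mL + NADPH 0.5 mg/mL (final); 16 h, 37 C; CellTiter-Glo, 30 min RT, luminescence.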

[9] = p53 small molecule agonists, cell-based qHTS assay with rat liver microsomes: qHTS cell viability counter screen (AID 1963580); note: nearly all actives have a fitted effect of over 45% in size
Outline: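 p53RE-bla HCT-116 cells were exposed 16 h at 37 C to compounds with rat liver microsomes (0.5 mg/mL) and NADPH (0.5 mg/mL). Viability was measured in the same wells as ATP content by CellTiter-Glo luminescence.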

[10] = p53 small molecule agonists, cell-based qHTS assay: qHTS cell viability counter screen (AID 1963581); note: nearly all actives have a fitted effect of over 45% in size
Outline: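 In the same plates used for the p53 bla reporter, HCT-116 cells given compounds for 16 h at 37 C received CellTiter-Glo; luminescence was recorded 30 min later at room temperature.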

[11] = p53 small molecule agonists, cell-based qHTS assay (AID 1963582; active = well fitted activation curve with a large enough effect in the signal ratio in the repeat runs, not every such curve was filed as active; the % refers to the signal ratio)
Outline: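 Compounds are pin-transferred in DMSO onto p53RE-bla cells and incubated 16 h at 37 C. The B/G FRET beta-lactamase substrate is then applied for 2 h at RT and fluorescence recorded.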

[12] = target: 5-hydroxytryptamine receptor 2A (Homo sapiens) (UniProt P28223); assay: 5-hydroxytryptamine receptor 2A (HTR2A) small molecule antagonists, cell-based qHTS assay (AID 1963586); note: nearly all actives have a fitted effect of over 45% in size; note: potency is the fitted concentration of half-maximal effect
Outline: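 Antagonist-mode intracellular calcium assay: DOI (4 nM) added after 5 min compound pre-incubation at room temperature to dye-loaded HTR2A-CHO cells. Fluorescence followed for 3 min, sampled every second.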

[13] = target: 5-hydroxytryptamine receptor 2A (Homo sapiens) (UniProt P28223); assay: 5-hydroxytryptamine receptor 2A (HTR2A) small molecule agonists, cell-based qHTS assay (AID 1963587); note: nearly all actives have a fitted effect of over 30% in size
Outline: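 CHO cells stably expressing human HTR2A, plated 18 h, loaded with calcium dye 1 h at 37 C. Agonist mode: compounds added and intracellular calcium fluorescence recorded kinetically for 2 min at 1 sec intervals.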

[14] = target: Muscarinic acetylcholine receptor M1 (Homo sapiens) (UniProt P11229); assay: Cholinergic receptor muscarinic 1 (CHRM1) small molecule antagonists, cell-based qHTS assay (AID 1963588); note: nearly all actives have a fitted effect of over 40% in size
Outline: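 CHRM1-CHO calcium-flux assay, antagonist mode. Cells were seeded 18 h, dye-loaded 1 h at 37 C and given compound for 5 min at RT, then acetylcholine was added at 50nM. FDSS fluorescence was read 3 min; 15 concentrations, three runs.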

[15] = target: Muscarinic acetylcholine receptor M1 (Homo sapiens) (UniProt P11229); assay: Cholinergic receptor muscarinic 1 (CHRM1) small molecule agonists, cell-based qHTS assay (AID 1963589); note: nearly all actives have a fitted effect of over 35% in size
Outline: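 Each compound was tested at 15 concentrations across three independent runs on dye-loaded CHO cells stably expressing human CHRM1, reading intracellular calcium fluorescence kinetically at 1 sec intervals.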

[16] = cAMP Responsive Elements (CRE) small molecule agonists, cell-based qHTS assay (AID 1963590)
Outline: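 Cell line: CRE-bla HEK 293T; medium DMEM/10% dialyzed FBS/0.1 mM NEAA/1 mM pyruvate/25 mM HEPES; 3 h compound exposure; beta-lactamase FRET readout after 2 h substrate loading at RT.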

[17] = cAMP Responsive Elements (CRE) small molecule antagonists, cell-based qHTS assay (AID 1963591; active = well fitted inhibition curve with a large enough effect in the signal ratio in the repeat runs, not every such curve was filed as active; the % refers to the signal ratio)
Outline: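 Inhibition of NKH477-driven (0.25 uM final) CRE-beta-lactamase signal in HEK293T cells, 3 h compound exposure at 37 °C, detected by FRET substrate fluorescence.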

[18] = target: Beta-2 adrenergic receptor (Homo sapiens) (UniProt P07550); assay: Adrenergic beta2 receptor (ADRB2) small molecule antagonists, cell-based qHTS assay (AID 1963592); note: series mostly up to about 92 µM; nearly all actives have a fitted effect of over 50% in size
Outline: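 Cells (CHO, stable ADRB2 overexpression) incubated 18-20hr at 37C; compounds added from DMSO; agonist mix (1nM isoproterenol, 100uM IBMX, 25uM Ro-20-1724) added; 0.5hr RT; d2-cAMP and anti-cAMP-cryptate added; 1hr RT; 665/615 nm read.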

[19] = target: D(2) dopamine receptor (Homo sapiens) (UniProt P14416); assay: Dopamine D2 receptor (DRD2) small molecule agonists, cell-based qHTS assay (AID 1963594); note: nearly all actives have a fitted effect of over 35% in size
Outline: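 HEK293 cells stably expressing human DRD2, pre-treated with PDE inhibitor Ro20-1724 (0.1 mM final) and compound 10 min at room temperature, then stimulated with NKH477 (200nM […]) for 30 min. cAMP read by HTRF (665/620 nm).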

[20] = target: D(2) dopamine receptor (Homo sapiens) (UniProt P14416); assay: Dopamine D2 receptor (DRD2) small molecule antagonists, cell-based qHTS assay (AID 1963595; active = well fitted inhibition curve with a large enough effect in the signal ratio in the repeat runs, with a control signal flat; the % refers to the signal ratio)
Outline: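 HEK293 cells stably expressing DRD2 were preincubated with 0.1 mM Ro20-1724, then with compound for 10 min at room temperature. Cells were stimulated with 200 nM NKH477 plus 12 nM quinpirole for 30 min, and cAMP was read by HTRF.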
% is set by controls: 0 for no effect and ±100 for the full control effect.

Gonadotropin-releasing hormone receptor (Homo sapiens), sequence (P30968 whole entry, looked up): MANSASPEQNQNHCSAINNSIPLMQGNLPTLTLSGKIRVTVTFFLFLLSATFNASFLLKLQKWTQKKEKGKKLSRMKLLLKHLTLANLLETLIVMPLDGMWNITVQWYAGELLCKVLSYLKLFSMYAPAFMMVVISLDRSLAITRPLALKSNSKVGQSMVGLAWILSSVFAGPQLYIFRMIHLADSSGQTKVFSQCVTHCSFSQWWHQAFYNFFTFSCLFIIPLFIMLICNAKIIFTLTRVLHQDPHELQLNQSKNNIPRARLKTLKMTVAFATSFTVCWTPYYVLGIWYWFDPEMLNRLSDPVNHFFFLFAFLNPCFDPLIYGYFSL
D(2) dopamine receptor (Homo sapiens), sequence (P14416 whole entry, looked up): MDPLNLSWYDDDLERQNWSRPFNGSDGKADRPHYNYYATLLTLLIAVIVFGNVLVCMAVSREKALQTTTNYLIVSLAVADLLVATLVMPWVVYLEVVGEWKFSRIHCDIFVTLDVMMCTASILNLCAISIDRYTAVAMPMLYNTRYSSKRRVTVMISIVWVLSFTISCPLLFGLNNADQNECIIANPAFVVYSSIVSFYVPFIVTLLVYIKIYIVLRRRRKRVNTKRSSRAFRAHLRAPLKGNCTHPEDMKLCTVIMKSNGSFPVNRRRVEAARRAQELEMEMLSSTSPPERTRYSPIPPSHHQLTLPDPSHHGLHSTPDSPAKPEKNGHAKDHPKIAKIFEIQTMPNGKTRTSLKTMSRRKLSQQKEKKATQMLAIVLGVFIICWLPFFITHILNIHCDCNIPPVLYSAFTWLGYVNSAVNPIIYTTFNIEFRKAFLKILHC
5-hydroxytryptamine receptor 2A (Homo sapiens), sequence (P28223 whole entry, looked up): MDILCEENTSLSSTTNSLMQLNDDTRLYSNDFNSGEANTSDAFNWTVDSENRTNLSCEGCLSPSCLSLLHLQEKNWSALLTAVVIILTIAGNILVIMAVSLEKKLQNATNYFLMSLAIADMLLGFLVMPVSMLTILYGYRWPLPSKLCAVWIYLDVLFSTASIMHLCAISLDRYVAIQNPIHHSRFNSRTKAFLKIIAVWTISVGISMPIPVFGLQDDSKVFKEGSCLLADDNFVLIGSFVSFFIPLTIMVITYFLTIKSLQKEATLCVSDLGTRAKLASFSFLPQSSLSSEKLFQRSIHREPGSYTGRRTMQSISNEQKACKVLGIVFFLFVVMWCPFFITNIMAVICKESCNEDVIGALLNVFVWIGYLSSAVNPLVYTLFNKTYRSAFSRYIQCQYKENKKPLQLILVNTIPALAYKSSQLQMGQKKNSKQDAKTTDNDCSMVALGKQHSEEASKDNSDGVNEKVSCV
Muscarinic acetylcholine receptor M1 (Homo sapiens), sequence (P11229 whole entry, looked up): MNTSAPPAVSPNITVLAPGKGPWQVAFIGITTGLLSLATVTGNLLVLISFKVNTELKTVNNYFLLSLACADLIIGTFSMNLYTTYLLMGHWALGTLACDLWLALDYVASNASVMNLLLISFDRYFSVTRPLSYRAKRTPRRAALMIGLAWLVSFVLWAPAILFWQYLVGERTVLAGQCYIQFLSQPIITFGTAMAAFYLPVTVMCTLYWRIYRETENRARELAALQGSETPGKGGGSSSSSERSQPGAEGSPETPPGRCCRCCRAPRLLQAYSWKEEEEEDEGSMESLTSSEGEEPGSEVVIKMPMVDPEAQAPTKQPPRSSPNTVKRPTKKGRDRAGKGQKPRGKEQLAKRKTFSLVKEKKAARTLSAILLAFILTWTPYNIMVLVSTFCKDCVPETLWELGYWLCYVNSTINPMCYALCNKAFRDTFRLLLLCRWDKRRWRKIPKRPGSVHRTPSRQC
Beta-2 adrenergic receptor (Homo sapiens), sequence (P07550 whole entry, looked up): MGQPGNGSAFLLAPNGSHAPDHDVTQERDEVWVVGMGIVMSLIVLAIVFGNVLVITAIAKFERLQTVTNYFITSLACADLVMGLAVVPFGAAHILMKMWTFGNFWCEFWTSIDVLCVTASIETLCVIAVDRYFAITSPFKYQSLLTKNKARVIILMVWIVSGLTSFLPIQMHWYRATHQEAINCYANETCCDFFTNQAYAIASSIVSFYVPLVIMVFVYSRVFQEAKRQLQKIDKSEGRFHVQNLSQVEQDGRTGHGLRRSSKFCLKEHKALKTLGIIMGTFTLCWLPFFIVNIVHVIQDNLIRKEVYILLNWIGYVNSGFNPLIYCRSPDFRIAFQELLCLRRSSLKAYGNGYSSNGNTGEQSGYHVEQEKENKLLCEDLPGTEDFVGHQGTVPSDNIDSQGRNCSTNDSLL
KiSS-1 receptor (Homo sapiens), sequence (Q969F8 whole entry, looked up): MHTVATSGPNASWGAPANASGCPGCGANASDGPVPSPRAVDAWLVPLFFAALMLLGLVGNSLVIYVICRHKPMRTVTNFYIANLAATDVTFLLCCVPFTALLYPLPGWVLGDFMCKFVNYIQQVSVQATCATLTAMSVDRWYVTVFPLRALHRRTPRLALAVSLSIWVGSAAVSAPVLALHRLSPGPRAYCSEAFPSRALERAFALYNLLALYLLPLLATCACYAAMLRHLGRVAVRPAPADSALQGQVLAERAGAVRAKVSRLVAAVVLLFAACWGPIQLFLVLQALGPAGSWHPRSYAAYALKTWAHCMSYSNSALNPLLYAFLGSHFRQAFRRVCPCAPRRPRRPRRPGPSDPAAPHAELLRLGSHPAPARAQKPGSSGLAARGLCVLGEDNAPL

COc1ccc(C#N)cc1
inactive: Potency [1] | Potency [2] | Potency [3] | Potency [4] | Potency [5] | Potency [6] | Potency [7] | Potency [8] | Potency [9] | Potency [10] | Potency [11] | Potency [12] | Potency [13] | Potency [14] | Potency [15] | Potency [16] | Potency [17] | Potency [18] | Potency [19] | Potency [20]

Cc1ncc(CSSCc2cnc(C)c(O)c2CO)c(CO)c1O
inactive: Potency [1] | Potency [2] | Potency [3] | Potency [4] | Potency [5] | Potency [6] | Potency [7] | Potency [8] | Potency [9] | Potency [10] | Potency [11] | Potency [12] | Potency [13] | Potency [14] | Potency [15] | Potency [16] | Potency [17] | Potency [18] | Potency [20]

CCC(CC)C(C)CCOC(C)=O (configuration not stated)
inactive: Potency [1] | Potency [2] | Potency [3] | Potency [4] | Potency [5] | Potency [6] | Potency [7] | Potency [8] | Potency [9] | Potency [10] | Potency [11] | Potency [12] | Potency [13] | Potency [14] | Potency [15] | Potency [16] | Potency [17] | Potency [18] | Potency [19] | Potency [20]

c1ccc(CSCc2ccccc2)cc1
inactive: Potency [1] | Potency [2] | Potency [3] | Potency [4] | Potency [5] | Potency [6] | Potency [7] | Potency [8] | Potency [9] | Potency [10] | Potency [11] | Potency [12] | Potency [13] | Potency [14] | Potency [15] | Potency [16] | Potency [17] | Potency [18] | Potency [20]

CNc1ccccc1
inactive: Potency [1] | Potency [2] | Potency [3] | Potency [4] | Potency [5] | Potency [6] | Potency [7] | Potency [8] | Potency [9] | Potency [10] | Potency [11] | Potency [12] | Potency [13] | Potency [14] | Potency [15] | Potency [16] | Potency [17] | Potency [18] | Potency [20]

C[Si](C)=O
inactive: activity change, negative = cytotoxicity [1] 4.07% [at 8.39 µM] | activity, positive = activation [2] -5.78% [at 8.39 µM] | activity change [3] -0.63% [at 5.22 µM, stronger effect = higher value] | activation [4] -1.56% [at 6.97 µM] | activation [5] 0.129% [at 5.23 µM] | activation [6] 3.5% [at 5.99 µM] | activation [7] 0.12% [at 5.99 µM] | activity change, negative = cytotoxicity [8] 7.59% [at 5.99 µM] | activity change, negative = cytotoxicity [9] 11.3% [at 5.99 µM] | activity change, negative = cytotoxicity [10] 1.47% [at 5.99 µM] | activation [11] -0.704% [at 5.99 µM] | activity, negative = inhibition [12] 1.83% [at 5.62 µM] | activation [13] 3.07% [at 7.02 µM] | activity, negative = inhibition [14] -3.21% [at 5.58 µM] | activation [15] 0.243% [at 6.97 µM] | activation [16] 0.463% [at 8.39 µM] | activity change, negative = inhibition [17] -3.7% [at 8.39 µM] | activity change, negative = inhibition [18] -1.43% [at 8.39 µM] | activation [19] 4.84% [at 8.39 µM] | activity change, negative = inhibition [20] 6.58% [at 8.38 µM]

CN(C)c1ccc(Cc2ccc(N(C)C)cc2)cc1
active: Potency [12] 4.23 µM
inactive: Potency [1] | Potency [3] | Potency [4] | Potency [5] | Potency [6] | Potency [7] | Potency [8] | Potency [9] | Potency [10] | Potency [11] | Potency [13] | Potency [14] | Potency [15] | Potency [16] | Potency [17] | Potency [18] | Potency [19] | Potency [20]
inactive and 34.4 µM (active): Potency [2]
